Data reported in PubChem BioAssay (NCATS).
Records with an inconclusive call do not appear. Active and inactive are the calls of the source. The call rests on the fitted dose curve; in most records, active means well fitted curve in the direction sought with a large enough effect; inconclusive means small, poorly fitted or top-dose-only effect, or another doubt; inactive means no such curve, though single readings can be large; an effect the other way counts as inactive or inconclusive. Residues, ends and D or L forms follow the SMILES beside them.

Key:
[1] = BET inhibitor-based combinations targeting novel dependencies in MECOM-rearranged (r) AML: MV-4-11 cell line (AID 2202233); further: nearly all actives have a fitted effect of over 45% in size
Summary of the method: (§1)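 Each compound is tested in an 11-point concentration series against 500 seeded cells/well for 48 hr. The luminescent viability signal is normalized to DMSO and blank wells, then reduced to AUC and a cell-line-centred Z-AUC.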

[2] = BET inhibitor-based combinations targeting novel dependencies in MECOM-rearranged (r) AML: UCSD-AML1 cell line (AID 2202235); further: nearly all actives have a fitted effect of over 40% in size
Summary of the method: as §1

[3] = BET inhibitor-based combinations targeting novel dependencies in MECOM-rearranged (r) AML: AML-191 cell line (AID 2202236; further: nearly all actives have a fitted effect of over 35% in size)
Summary of the method: (§2)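 A 48 hr incubation preceded viability reading by CellTiter-Glo, with 15 min room-temperature development. Dose series had 11 points; normalization used DMSO and empty wells; AUC was computed and mean-centered per line as Z-AUC.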

[4] = BET inhibitor-based combinations targeting novel dependencies in MECOM-rearranged (r) AML: AML-194 cell line (AID 2202237; further: nearly all actives have a fitted effect of over 40% in size)
Summary of the method: as §2

[5] = BET inhibitor-based combinations targeting novel dependencies in MECOM-rearranged (r) AML: HNT-34 cell line (AID 2202234); further: nearly all actives have a fitted effect of over 35% in size
Summary of the method: as §1

Measured: Potency
Potency means the concentration at half of the fitted maximal effect.

Cc1c(CN2CCN(C(=O)[C@H](C)O)CC2)sc2c(N3CCOCC3)nc(-c3cnc(N)nc3)nc12
active: [1] 0.525 µM | [2] 0.0525 µM

CCNC(=O)Nc1ccc(Oc2ncnc(N)c2/C=N/OC)cc1Cl
active: [1] 18.6 µM | [2] 23.5 µM | [3] 16.6 µM | [4] 23.5 µM

CN[C@@H]1C[C@H]2O[C@@](C)([C@@H]1OC)n1c3ccccc3c3c4c(c5c6ccccc6n2c5c31)C(=O)N[C@H]4O
active: [1] 0.0215 µM | [5] 0.428 µM | [2] 0.135 µM | [3] 0.605 µM | [4] 0.382 µM

C[C@H](NC(=O)[C@H]1NCC[C@@H]1O)c1ccc(-c2noc(CCC3CCCC3)n2)cc1
inactive: [1] | [2] | [4]
active: [3] 20.9 µM

Cc1ccc([C@@H]2O[C@H](CO)[C@@H](O)[C@H](O)[C@H]2O)cc1Cc1ccc(-c2ccc(F)cc2)s1
active: [1] 13.2 µM | [3] 20.9 µM
inactive: [2] | [4]

CC(=O)O[C@@]12CO[C@@H]1C[C@H](O)[C@@]1(C)C(=O)[C@H](O)C3=C(C)[C@@H](OC(=O)[C@H](O)[C@@H](NC(=O)OC(C)(C)C)c4ccccc4)C[C@@](O)([C@@H](OC(=O)c4ccccc4)[C@H]21)C3(C)C
active: [1] 0.0042 µM | [5] 0.0037 µM | [2] 0.0047 µM | [3] 0.0132 µM | [4] 0.0148 µM

COc1ccc(Cl)cc1-c1cc(=O)[nH]c(=S)n1CC(N)=O
not listed: [3]
inactive: all other assays above

O=C(Nc1ccc(OC(F)(F)Cl)cc1)c1cnc(N2CC[C@@H](O)C2)c(-c2ccn[nH]2)c1
inactive: [2]
active: [1] 20.9 µM | [5] 0.0105 µM | [4] 18.6 µM

Cc1[nH]c(/C=C2\C(=O)Nc3ccc(S(=O)(=O)Cc4c(Cl)cccc4Cl)cc32)c(C)c1C(=O)N1CCC[C@@H]1CN1CCCC1
active: [1] 5.9 µM | [5] 18.6 µM | [2] 8.33 µM | [3] 9.34 µM

CNC(=O)c1ccc(N2C(=S)N(c3ccc(C#N)c(C(F)(F)F)c3)C(=O)C2(C)C)cc1F
inactive: [2] | [3] | [4]
active: [1] 18.6 µM

CCCCN(CCCC)CCC(O)c1cc2c(Cl)cc(Cl)cc2c2cc(C(F)(F)F)ccc12 (configuration not stated)
active: [1] 18.6 µM | [2] 26.3 µM

O=C(Nc1ccccc1)Nc1ccc(-c2ccc(C(=O)[C@@H]3CCC[C@H]3C(=O)O)cc2)cc1
not listed: [2]
inactive: all other assays above

N[C@@H](CCC(=O)O)C(=O)N[C@@H](Cc1c[nH]c2ccccc12)C(=O)O (H-Glu-Trp-OH)
not listed: [3]
inactive: all other assays above

CC(C)=CCC[C@](C)(O[C@@H]1O[C@H](CO[C@@H]2O[C@H](CO)[C@@H](O)[C@H](O)[C@H]2O)[C@@H](O)[C@H](O)[C@H]1O)[C@H]1CC[C@]2(C)[C@@H]1[C@H](O)C[C@@H]1[C@@]3(C)CC[C@H](O[C@@H]4O[C@H](CO)[C@@H](O)[C@H](O)[C@H]4O[C@@H]4O[C@H](CO)[C@@H](O)[C@H](O)[C@H]4O)C(C)(C)[C@@H]3CC[C@]12C
inactive: all assays above

CCN1CCN(Cc2ccc(-c3cc4c(N[C@H](C)c5ccccc5)ncnc4[nH]3)cc2)CC1
active: [1] 2.63 µM | [5] 2.63 µM | [3] 18.6 µM

Cc1ccc(Nc2cc(N[C@@H]3CCCC[C@@H]3N)nnc2C(N)=O)nc1C
active: [1] 3.72 µM | [5] 16.6 µM | [3] 18.6 µM | [4] 20.9 µM
